Measurements published in PubChem BioAssay.
Values joined by “and” are separate entries in the source; they are usually repeats but may differ in a detail not shown here. Equal values may be shown once. Records with an inconclusive call do not appear. For some assays here: Potency and affinity values are given separately. Active and inactive are the calls of the source. Cut-off read from the data, not from the text of the source, unless noted: active = inhibition above about 80%; inactive = the rest.

Columns and labels:
[1] = growth inhibition, single agents and combos, LFS_MB_1R, cell-based, cisplatin or BGB combos, synergistic combos for chromothripsis tumors (AID 1671452); settings: LFS_MB_1R medulloblastoma cells, stronger effect = higher value;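 note: cells exposed for 96 hours before readout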
[2] = growth inhibition, single agents and combos, CRL2098, cell-based, BGB or cisplatin IC20 combos, synergistic combos for chromothripsis tumors (AID 1671454); settings: CRL2098 osteosarcoma cells, drug combinations, stronger effect = higher value;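 note: cells exposed for 96 h before readout; 0% = vehicle DMSO and 100% = killing by high DMSO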
[3] = growth inhibition, single agents and combos, HD-MB03, cell-based, BGB or cisplatin IC20 combos, synergistic combos for chromothripsis tumors (AID 1671455; in the data active = inhibition above about 83%;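 note: 0% = vehicle DMSO and 100% = high DMSO as cytotoxic control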); settings: HD-MB03 medulloblastoma cells, stronger effect = higher value
[4] = growth inhibition, single agents and combos, UWB1.289, cell-based, BGB or cisplatin combos, synergistic combos for chromothripsis tumors (AID 1671456); settings: UWB1.289 ovarian carcinoma cells, stronger effect = higher value;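 note: cells exposed to compound for four days; 0% = vehicle DMSO and 100% = killing by high DMSO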
[5] = growth inhibition, single agents and combos, LFS_MB_2R, cell-based, cisplatin combos, synergistic combos for chromothripsis tumors (AID 1671457); settings: LFS_MB_2R medulloblastoma cells, stronger effect = higher value;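 note: cells exposed to compound for four days before readout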
[6] = UWB1.289_BRCA1 ovarian cancer growth, cell-based, BGB or cisplatin combinations (AID 1671459); settings: UWB1.289 BRCA1 ovarian carcinoma, drug combinations, stronger effect = higher value
[7] = drug combination toxicity in non-malignant astrocytes – cell-based, BGB or cisplatin IC20 combos, cytotoxicity control for chromothriptic childhood tumor combination screen (AID 1671460); settings: Human astrocytes, viability inhibition, drug combinations, at 0.5 µM, stronger effect = higher value;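 note: cells exposed to compounds for 96 hours before viability readout; 0% = vehicle and 100% = killing control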
[8] = target: ATP-dependent translocase ABCB1 (Homo sapiens) (UniProt P08183); assay: P-glycoprotein substrate transport blockade – cell-based (AID 377; in the data active = fluorescence slope change above about 50%); settings: MDR1-expressing cells, fluorescent substrate accumulation slope; stronger effect = higher value; concentration not given here
ATP-dependent translocase ABCB1 (Homo sapiens), sequence (P08183 whole entry, looked up): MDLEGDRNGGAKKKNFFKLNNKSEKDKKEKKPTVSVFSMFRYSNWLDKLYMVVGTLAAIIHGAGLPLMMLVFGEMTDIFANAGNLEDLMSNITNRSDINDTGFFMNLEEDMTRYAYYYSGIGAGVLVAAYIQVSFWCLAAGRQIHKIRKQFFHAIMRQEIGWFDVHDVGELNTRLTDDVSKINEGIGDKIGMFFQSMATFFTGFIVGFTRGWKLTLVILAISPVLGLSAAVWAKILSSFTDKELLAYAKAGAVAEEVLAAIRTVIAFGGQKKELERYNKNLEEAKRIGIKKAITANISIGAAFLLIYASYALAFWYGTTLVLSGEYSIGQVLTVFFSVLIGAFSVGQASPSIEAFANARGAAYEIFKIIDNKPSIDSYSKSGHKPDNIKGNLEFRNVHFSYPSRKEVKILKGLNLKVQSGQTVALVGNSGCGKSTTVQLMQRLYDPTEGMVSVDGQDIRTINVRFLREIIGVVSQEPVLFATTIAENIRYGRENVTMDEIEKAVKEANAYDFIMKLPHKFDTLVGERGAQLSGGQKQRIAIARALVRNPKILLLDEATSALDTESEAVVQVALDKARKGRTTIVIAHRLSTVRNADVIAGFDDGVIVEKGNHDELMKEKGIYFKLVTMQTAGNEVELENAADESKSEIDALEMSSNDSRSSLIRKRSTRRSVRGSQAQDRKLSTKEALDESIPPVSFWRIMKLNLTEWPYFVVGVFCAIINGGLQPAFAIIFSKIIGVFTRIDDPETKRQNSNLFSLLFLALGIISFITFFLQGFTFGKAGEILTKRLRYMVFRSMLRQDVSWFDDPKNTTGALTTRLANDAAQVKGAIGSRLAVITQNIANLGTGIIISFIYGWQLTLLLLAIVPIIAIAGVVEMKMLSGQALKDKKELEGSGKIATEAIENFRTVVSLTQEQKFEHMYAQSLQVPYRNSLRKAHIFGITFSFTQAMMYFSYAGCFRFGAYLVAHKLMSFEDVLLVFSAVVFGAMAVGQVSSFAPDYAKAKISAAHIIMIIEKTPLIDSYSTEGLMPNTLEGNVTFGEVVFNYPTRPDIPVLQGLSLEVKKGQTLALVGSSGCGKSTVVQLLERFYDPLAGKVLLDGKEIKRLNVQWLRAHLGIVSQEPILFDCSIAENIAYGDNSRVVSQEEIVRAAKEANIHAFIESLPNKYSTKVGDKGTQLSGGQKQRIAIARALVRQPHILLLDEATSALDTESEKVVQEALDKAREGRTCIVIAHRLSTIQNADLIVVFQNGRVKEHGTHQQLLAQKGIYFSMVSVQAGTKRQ

[9] = blockers of polyQ-driven CASP3 activation – cell-based (AID 1583); settings: polyglutamine-induced caspase-3 activation, cell assay; stronger effect = higher value;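 tested at 10 µM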
[10] = yeast 75Q aggregation reduction – 75Q-TubU reporter (AID 1593); settings: Yeast 75Q polyglutamine aggregation reporter
[11] = restoration of touch response, mutant HTT neurons – whole organism, C. elegans mechanosensory neurons, N-terminal huntingtin (AID 1599); settings: C. elegans polyQ-huntingtin mechanosensory neurons, stronger effect = higher value
[12] = blockers of cytochrome c efflux from mitochondria – biochemical, purified mitochondria (AID 1603); settings: stronger effect = lower value;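 note: mouse liver mitochondria challenged with calcium chloride; signal normalized to the plate average as 100%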
[13] = polyglutamine aggregate formation blockers (AID 1604); settings: polyglutamine-induced protein aggregation inhibition assay; stronger effect = higher value; tested at 2.5 µM
[14] = glutamate transport activators, MN-1 cells, MN-1 cell line (AID 1612); settings: MN-1 motor neuron cells, stronger effect = higher value;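 note: tested at 1 µM final; 0% = mean of DMSO vehicle wells on each plate; positive means more glutamate uptake than control and negative means less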
[15] = GFP-Q80 aggregate reduction, neuronal-like cells, cell-based, NGF-treated PC12, GFPQ80 (AID 1614); settings: PC12 NGF-treated GFP-polyQ80 inclusion reduction;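 note: lower means fewer inclusions and 0 means no inclusions at all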
[16] = 75Q-TubH aggregate inhibition, S. cerevisiae, yeast (AID 1616); settings: S. cerevisiae 75Q-TubH polyglutamine aggregation suppression; stronger effect = higher value
[17] = measured here: combination with BGB IC40, at 0.05 µM
[18] = measured here: combination with cisplatin, at 0.5 µM
[19] = measured here: combination with cisplatin, at 5 µM
[20] = measured here: combination with BGB at IC20, at 0.5 µM
[21] = measured here: combination with cisplatin at IC20, at 0.5 µM
[22] = measured here: combo with BGB at IC20, at 0.5 µM
[23] = measured here: combo with cisplatin at IC20, at 0.5 µM
[24] = measured here: inhibition with BGB combination, at 0.05 µM
[25] = measured here: inhibition with cisplatin combination, at 0.05 µM
[26] = BGB combination, concentration series, at 5 µM
[27] = cisplatin combination, concentration series, at 5 µM
[28] = measured here: combo with BGB IC20
[29] = measured here: combo with cisplatin IC20

Compound: Nc1nc(Cl)nc2c1ncn2[C@@H]1O[C@H](CO)[C@@H](O)[C@@H]1F
- inhibition ([1]; at 0.5 µM): -12.4% (inactive) and -0.15% (inactive)
- inhibition [1, 17]: -16.1% and -38.3%
- inhibition [1, 18]: 76.7% and 60.5%
- inhibition [1, 19]: 89.1% and 86.1%
- inhibition ([2]; at 0.5 µM): 79.4% (inactive) and 75.9% (inactive)
- inhibition [2, 20]: 67.5% and 66%
- inhibition [2, 21]: 88.5% and 80.9%
- inhibition ([3]; at 0.5 µM): 92.5% (active) and 92.1% (active)
- inhibition [3, 22]: 86.9% and 84.3%
- inhibition [3, 23]: 96.9% and 97.4%
- inhibition ([4]; at 0.5 µM): 42.4% (inactive) and 38.2% (inactive)
- inhibition [4, 24]: -20.1% and -11.3%
- inhibition [4, 25]: -17.8% and -24.8%
- inhibition ([5]; at 0.5 µM): 9.11% (inactive) and 33.6% (inactive)
- inhibition [5, 18]: 55% and 57.2%
- inhibition [5, 19]: 80.6% and 87.7%
- inhibition [6, 26]: 76.8% and 56.9%
- inhibition ([6]; at 0.5 µM): 50.9% (inactive) and 49.8% (inactive)
- inhibition [6, 27]: 99% and 94.5%
- inhibition [7]: 68.3% (inactive) and 72.7% (inactive)
- inhibition [7, 28]: 68.2% and 76%
- inhibition [7, 29]: 58.4% and 59.2%

Compound: COc1cc(N)c(Cl)cc1C(=O)NC1CCN(CCCOc2ccc(F)cc2)CC1OC (configuration not stated)
- fluorescence slope change [8]: 62% (active)

Compound: O=C(O)CN(CC(=O)O)Cc1cc2c(-c3ccccc3C(=O)O)c3cc(CN(CC(=O)O)CC(=O)O)c(=O)cc-3oc2cc1O
- inhibition [9]: -215%
- score [10]: 1.05
- rescue above control [11]: -5.14
- cytochrome c release ratio [12]: 0.86
- inhibition of aggregation [13]: 0%
- glutamate uptake change [14]: 13.5%
- inclusion score [15]: 0
- aggregation suppression score [16]: 0.687

Compound: CC(C)=CCC/C(C)=C/CO
- inhibition [9]: 23.2%
- score [10]: 1.12
- rescue above control [11]: 3.94
- cytochrome c release ratio [12]: 1.17
- inhibition of aggregation [13]: 60.6%
- glutamate uptake change [14]: 5.29%
- inclusion score [15]: 2
- aggregation suppression score [16]: 1.02

Compound: CC(=O)OCC(=O)[C@@]1(O)CCC2C3CCC4=CC(=O)CC[C@]4(C)C3[C@@H](O)C[C@@]21C (some centres not stated)
- inhibition [9]: 6.86%
- score [10]: 1.36
- rescue above control [11]: -8.68
- cytochrome c release ratio [12]: 1.12
- inhibition of aggregation [13]: 66.2%
- glutamate uptake change [14]: 16.2%
- inclusion score [15]: 2
- aggregation suppression score [16]: 0.966

Compound: CC(=O)NC(Cc1ccccc1)C(=O)O (configuration not stated)
- inhibition [9]: 6.15%
- score [10]: 1.35
- rescue above control [11]: 4.38
- cytochrome c release ratio [12]: 0.42
- inhibition of aggregation [13]: 85.9%
- glutamate uptake change [14]: 12.1%
- inclusion score [15]: 2
- aggregation suppression score [16]: 1.23

Compound: Nc1ncn([C@H]2C[C@H](O)[C@@H](CO)O2)c(=O)n1
- inhibition ([1]; at 0.5 µM): -7.33% (inactive)
- inhibition [1, 17]: -12.1%
- inhibition [1, 18]: -1.56%
- inhibition [1, 19]: -10.1%
- inhibition ([2]; at 0.5 µM): -25.9% (inactive)
- inhibition [2, 20]: -12.6%
- inhibition [2, 21]: -67.9%
- inhibition ([3]; at 0.5 µM): 30.9% (inactive)
- inhibition [3, 22]: 47.3%
- inhibition [3, 23]: 31.6%
- inhibition ([4]; at 0.5 µM): 16.5% (inactive)
- inhibition [4, 24]: 5.24%
- inhibition [4, 25]: -1.44%
- inhibition ([5]; at 0.5 µM): -4.56% (inactive)
- inhibition [5, 18]: -4.46%
- inhibition [5, 19]: 0.176%
- inhibition [6, 26]: 32.1%
- inhibition ([6]; at 0.5 µM): 25% (inactive)
- inhibition [6, 27]: 40.5%
- inhibition [7]: 26.9% (inactive)
- inhibition [7, 28]: 27.2%
- inhibition [7, 29]: 20.4%
